Reference: PubChem BioAssay AID488841 (Sanford-Burnham Center for Chemical Genomics, 2010)
The whole screen tested about 1,400 compounds, of which about 380 (27%) were called active. The list shows a part of the results. A number with no mark means an inactive call.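 How the source made its calls: active means mean inhibition above 50% across duplicate retests at 10 µM; inactive means the rest.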

Assay: yeast NALP1 reporter signal suppression – S. cerevisiae, luminescence, single concentration, NALP1 inhibitor project, confirmation (AID 488841);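 further: plate controls were DMSO in galactose medium for no effect and cells in plain SD medium for full effect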
Details: S. cerevisiae NALP1/ASC/Caspase-1 reporter, beta-gal luminescence; at 10 µM; active compounds read high

Going from `Cc1ccc(S(=O)(=O)NCC(=O)N(CC(=O)NC(C)(C)C)Cc2cccs2)cc1` to `CS(=O)(=O)N1N=C(c2ccco2)CC1c1ccc(Cl)cc1` (stereo not drawn), the inhibition falls from 31.3% to 19.9%.

First: Cc1cc(=O)oc2cc(OCC(=O)N3CCN(C(=O)c4ccco4)CC3)ccc12
Second: CC1=CC(C)(C)Nc2ccc(OC(=O)C(C)N3C(=O)c4ccccc4C3=O)cc21 (stereo not drawn)
The inhibition of the first is lower: 21.1% for the first, 32.8% for the second.

First: O=C(c1ccc(Br)o1)N(c1ccccn1)C1CCCCC1
Second: Cc1c(Cl)c([N+](=O)[O-])nn1Cc1ccc(C(=O)N/N=C\c2ccccn2)o1
The inhibition of the first is higher: 41.8% for the first, 28.8% for the second.

Compared with `C/C(=N\N(C)C)C1=C(O)c2ccccc2C1=O`, `CN(C)c1ccc(N=C/C=C2/N(C)c3ccccc3C2(C)C)cc1` is higher in inhibition: 29.9% for the first, 47.2% for the second.

Going from `CCOC(=O)C[N+](CC)(CC)CC#Cc1ccccc1` to `Cc1nc(NC(=O)/C=C/c2ccccc2)n[nH]1`, the inhibition rises from 15.1% to 40.7%.

Compared with `Cc1nnc(-c2ccccc2)o1`, `Cc1sc2ncnc(N/N=C/c3ccccc3O)c2c1C` is higher in inhibition: 31.1% for the first, 40.2% for the second.

First: CCCc1nn(C)c(C(=O)Nc2cccc(C)c2)c1Cl
Second: Cc1cc(C)cc(OCc2nnc(SCC(=O)OC(C)C)o2)c1
The inhibition of the first is lower: 42.2% for the first, 47% for the second.

First: CCOC(=O)c1c(/N=C/c2cc(OC)cc([N+](=O)[O-])c2O)sc(C)c1C
Second: COc1ccc(/C=N/NC(=O)c2csc(-n3nc(C)cc3C(F)(F)F)n2)cc1
The inhibition of the first is higher: 44.5% for the first, 17.9% for the second.

First: C=CCc1cc(Cl)ccc1OCCOCCNCCOC
Second: Cc1cc(Cl)c(OCCOCCN2CCC(C)CC2)c(Br)c1
The inhibition of the first is lower: 41.8% for the first, 44.9% for the second.

First: CC1=C(OC(=O)c2ccc(Br)cc2)C(C)(C)C(c2ccccc2)OC1=O (stereo not drawn)
Second: O=C(Cn1nnc2ccccc21)OCC(=O)c1ccc(Cl)cc1
The inhibition of the first is lower: 24.7% for the first, 40.5% for the second.

Going from `COc1cc(OC)c(-c2nnc(-c3ccc(OC)c(OC)c3OC)o2)cc1OC` to `O=C1C=CC(=O)N1CCNc1ncc(C(F)(F)F)cc1Cl`, the inhibition rises from 31.9% to 46.6%.

In the case of `CC(=O)N(C1=C(Cl)C(=O)c2ccccc2C1=O)C1CCCCC1`, the inhibition is reported as 58% (active).
In the case of `Cc1cccc(NCc2nc3ccccc3n2C)c1`, the inhibition is reported as 66% (active).
In the case of `Clc1ccc(OCCOCCN2CCc3ccccc3C2)c(Cl)c1`, the inhibition is reported as 52.3% (active).
In the case of `Nc1c(Cl)ncnc1N/N=C/c1ccccn1`, the inhibition is reported as 71.3% (active).
In the case of `C1CCC(C(CC2CCCCN2)C2CCCCC2)CC1` (stereo not drawn), the inhibition is reported as 54.6% (active).
With `O=C1C=CC(=O)N1CCCCCCN1C(=O)C=CC1=O` the inhibition was 73.3% (active).
